Shown are actives, neighbours in structure and some others; about 14% of the full set was active somewhere.
Giardia FBPA inh: inhibitors of Giardia lamblia fructose-1,6-bisphosphate aldolase. purified Giardia FBPA. Potency, µM (top dose mostly 59.6 µM), for inactives: at the top dose activity, negative = inhibition, actives largely listed as inhibitors. AID 2451. actives 0.71% (n = 290,000); further: potency means the concentration at half of the fitted maximal effect; on the % scale 0 is the no-effect control and ±100 the full control effect; nearly all actives have a fitted effect of over 55% in size
Target sequence (A8B2U2 whole entry, looked up): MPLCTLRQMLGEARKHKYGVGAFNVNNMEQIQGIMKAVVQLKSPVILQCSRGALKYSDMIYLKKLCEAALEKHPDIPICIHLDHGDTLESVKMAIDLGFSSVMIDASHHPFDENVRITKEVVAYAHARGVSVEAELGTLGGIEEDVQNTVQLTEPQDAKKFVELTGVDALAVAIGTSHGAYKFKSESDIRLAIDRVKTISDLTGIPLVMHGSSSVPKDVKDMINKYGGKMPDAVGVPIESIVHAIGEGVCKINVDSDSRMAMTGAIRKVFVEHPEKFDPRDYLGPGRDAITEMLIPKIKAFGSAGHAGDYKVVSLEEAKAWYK
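40 nM FBPA preincubated 10 min at RT with compound (up to 57.5 uM final), then substrate plus GAPDH/TPI/NAD/arsenate coupling and diaphorase/resazurin added. Fluorescence read after 20 min at RT, 525/598 nm.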
NS1 function inh: influenza NS1 inhibition | Potency, µM (titrated, usually from 46.1 µM), inactives show top-dose activity, positive = more growth | AID 2326 | actives 0.4% (n = 270,000); calls by dose curve; further: potency means the concentration at half of the fitted maximal effect; actives are rising curves; nearly all actives have a fitted effect of over 50% in size
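Read-out: OD600 growth recovery of NS1-expressing budding yeast. Cells grown overnight at 30C in -URA glucose medium, washed, resuspended and diluted 1:100 in 2% galactose assay medium, pH 6.0. Same strain lacking NS1 served as positive control.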
Cycloheximide cs: counter-screen hit for Shiga toxin inhibitors, cycloheximide; actives 12% (n = 300,000); cell reporter, cycloheximide protein synthesis inhibition counterscreen; max response, %; in the data active means max response mostly above about 13%, no sharp cut-off; inactive means mostly below about 14%; further: read at 38.3 µM for the half of the compounds with a filed dose; 0% is about no effect
LmPK inhibitor: blocks Leishmania mexicana pyruvate kinase activity | Q27686 | purified LmPK, Kinase-Glo ATP luminescence, 1 h | Potency, µM (series often up to 57.5 µM), for inactives: at the highest dose activity change, negative = inhibition, actives largely listed as inhibitors | actives 0.37% (n = 290,000); further: potency means the concentration at half of the fitted maximal effect; on the % scale 0 is the no-effect control and ±100 the full control effect
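Purified LmPK (0.1 nM) with 0.5 mM PEP and 0.1 mM ADP in imidazole buffer pH 7.2 with MgCl2/KCl, 1 h at room temperature. ATP formed was read by luciferase luminescence and normalized to no-enzyme and uninhibited controls.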
Shiga toxin inh: inhibitors of Shiga toxin in Vero cells. inhibition, % at 38.7 µM. Vero cells, Shiga toxin protein synthesis inhibition reporter. actives 9.2% (n = 290,000); in the data active means inhibition mostly above about 28%, no sharp cut-off; inactive means mostly below about 43%; further: 0% is about no effect
Numbers without * were called inactive; i = inactive; u = inconclusive; x = no result shown; [ ] = another dose, or the depositor's remark. Unless noted, the call rests on the fitted dose curve; in most records, active means well fitted curve in the direction sought with a large enough effect; inconclusive means small, poorly fitted or top-dose-only effect, or another doubt; inactive means no such curve, though single readings can be large; an effect the other way counts as inactive or inconclusive.

SMILES | Giardia FBPA inh | NS1 function inh | Cycloheximide cs | LmPK inhibitor | Shiga toxin inh
CC(=O)N1CCc2cc(S(=O)(=O)CCC(=O)Nc3cc(C)cc(C)c3)ccc21 | -6.9% | 1.3% | -8.4 | 0.1% | -10.9
CC(=O)c1ccc(NC(=O)CSc2nccn2CCc2ccccc2)cc1 | -0.7% | 2.0% | 33.0* | 1.4% | 87.9*
O=C(O)C1=C[C@@H](c2ccc(Br)cc2)C[C@@H](OCc2ccc(CO)cc2)O1 | 27.1% | 5.4% | 2.8 | -0.2% | -6.5
COc1ccccc1NC(=O)CSCc1cc(=O)n2c(C)csc2n1 | -5.7% | -12.7% | 7.3 | -5.4% | -1.7
CC(=O)Nc1ccc(N(C(=O)c2ccco2)C(C(=O)NC2CCCC2)c2ccncc2)cc1 (stereo unspecified) | 16.0% | 6.0% | -3.9 | -1.2% | -4.7
NC(=O)c1oc2ccccc2c1NC(=O)c1nc2ccccc2s1 | 1.4% | -4.0% | 41.4* | -1.1% | 99.0*
CC(=O)Oc1ccc(OC(C)=O)c(SCCCCCCl)c1 | -2.5% | x | 18.5 | 11.2µM* | 57.6
CN1CCN(c2ncnc3ccc(-c4cccc(C#N)c4)cc23)CC1 | -1.8% | x | x | x | x
COc1cc(C(=O)NC(=S)Nc2ccc([N+](=O)[O-])cc2C)cc(OC)c1OC | u | 15.1% | -2.0 | 2.0% | -11.3
O=C(O)c1cc2c(cn1)[nH]c1ccccc12 | u | 1.5% | 5.3 | -6.3% | 22.9
CCOC(=O)COc1cc([N+](=O)[O-])cc2cccnc12 | 0.1% | 7.2% | -3.8 | -4.8% | -19.0
C=C(C)CSc1nnc(-c2cccc(Cl)c2)n1N | -15.7% | -10.1% | 41.5* | -6.5% | 110.8*
CC(C)(C)N(Cc1ccccc1)C(=O)COc1cccnc1[N+](=O)[O-] | 7.2% | -0.9% | 1.6 | -2.7% | -3.4
CCn1c(-c2ccccc2O)n[nH]c1=S | -18.8% | -11.1% | -0.9 | -1.1% | 3.3
COc1cccc(C=Nc2ccc(N3CCOCC3)cc2)c1O | -0.9% | 5.4% | -4.4 | u | -4.2
O=S(=O)(Cc1ccccc1)N1CCN(Cc2ccc(Br)cc2)CC1 | x | -14.3% | 34.8* | -16.1% | 30.9*
COc1ccc(NC(=O)N2CCCC2)cc1OC | 1.9% | -1.9% | 11.7 | 0.6% | 48.4
Cc1ccc(-n2nnc(-c3cnc4ccccc4c3)n2)cc1 | 3.7% | -4.2% | 57.4* | -5.8% | 69.4
Cc1ccc([C@@H](O)c2cnc(C)n2Cc2ccccc2)cc1 | x | -3.1% | x | x | x
CCNC(=O)C(=O)Nc1ccc([N+](=O)[O-])cc1 | 1.8% | x | 4.5 | -3.1% | -0.9
O=C(c1cccc([N+](=O)[O-])c1)N1CCN(c2ccccn2)CC1 | -3.7% | u | -0.5 | 1.3% | -7.8
OCc1cn(-c2ccccc2)nc1-c1cc2ccccc2o1 | -16.6% | -2.4% | 55.4* | -1.0% | 100.3*
O=C(NCCC1CCCC1)c1cccs1 | 4.6% | -54.5% | 40.2* | -5.2% | 45.0*
c1ccc(N=P(c2nc3ccccc3o2)(N2CCOCC2)N2CCOCC2)cc1 | 0.7% | -9.2% | 23.3* | -9.8% | 33.2*
COC(=O)c1ccc(NC(=O)C(=O)N2CCN(C(=S)Nc3cccc(OC)c3)CC2)cc1 | -2.3% | 3.2% | 11.4 | 1.1% | 4.9
SMILES | Giardia FBPA inh | NS1 function inh | Cycloheximide cs | LmPK inhibitor | Shiga toxin inh
COc1ccc(NC(=O)c2cccs2)cc1OC | 0.5% | -4.1% | 18.8* | -8.0% | 19.2
Oc1ccc(/C=C/c2ccc3ccccc3n2)cc1 | -19.3% | x | 7.2 | 7.08µM* | 23.8
CCOC(=O)c1c(-c2ccccc2)nc2cc(C)ccn12 | 1.1% | -61.3% | 53.7* | -9.0% | 76.0*
COc1ccccc1CC(=O)Nc1cc2oc3ccccc3c2cc1OC | -1.7% | -0.1% | 24.9* | 1.3% | 20.5
O=C(N/N=C/c1cccs1)c1ccc2ccccc2c1 | -3.8% | -44.0% | 53.8* | -2.7% | 109.1*
Cc1ccc(NC(=O)COc2nsnc2N2CCOCC2)cc1Cl | -3.4% | -2.5% | -1.6 | -1.2% | 22.5
CN(C)c1ccc(CNC(=O)[C@@]2(C)C=C[C@@H](Cc3ccccc3)N2C)cc1 | -8.3% | x | x | x | x
CC1CCc2c(sc(NC(=O)c3ccco3)c2C(=O)O)C1 (stereo unspecified) | -7.2% | -108.0% | 39.8* | 1.0% | 126.1*
N#Cc1nc(-c2ccccc2)oc1NCCCn1ccnc1 | 10.5% | -1.8% | 16.4* | -5.1% | 70.2
CC1CCc2sc(C(=O)Nc3ccc(C(N)=O)cc3)cc2C1 (stereo unspecified) | -2.6% | -0.6% | 32.3* | 5.6% | 23.0
COc1ccccc1-c1cc2nc(C)cc(C)n2n1 | -12.7% | -4.3% | 16.8 | -5.3% | 56.7*
COC(=O)c1[nH]c2cc(C)ccc2c1NC(=O)CN1CCCc2ccccc21 | x | 11.7% | 47.7* | 2.5% | i
COc1ccc(CNC(=O)C2COc3ccccc3O2)c(OC)c1 (stereo unspecified) | 12.8% | -0.4% | 30.5* | 2.3% | 103.1*
O=C(N/N=C\C=C\c1ccc2c(c1)OCO2)c1cccnc1 | 9.7% | 9.6% | 17.6* | -5.7% | 78.0*
Oc1ccc(/C=N/N2CCCCC2)c(O)c1O | 2.82µM* | 4.9% | 1.5 | -11.1% | 11.7
CC1CC(c2ccccc2)=Nc2ccccc2N1 (stereo unspecified) | -11.2% | -1.6% | 45.8* | -6.3% | 53.8*
CCc1ccc(C(=O)NNc2ccc(Cl)cc2)cc1 | 6.4% | -68.0% | 48.0* | 2.5% | 58.7*
CCOC(=O)C1(Cc2ccc(OC)cc2)CCN(C(=O)c2cncs2)CC1 | 0.1% | -5.2% | 15.7* | 7.1% | 30.7
COc1cc2c(cc1NC(=O)C(C)N1CCN(S(=O)(=O)c3ccc(C)c(C)c3)CC1)oc1ccccc12 (stereo unspecified) | 1.9% | -4.7% | -1.1 | 0.6% | -9.8
Cc1ccccc1-n1c(-c2ccoc2C)n[nH]c1=S | -18.6% | 7.3% | -0.9 | 28.2µM* | 8.8
C/[N+]([O-])=C\c1cccc(OCCN2CCN(c3ncc(C(F)(F)F)cc3Cl)CC2)c1 | -0.3% | -4.6% | -5.9 | 0.0% | -5.5
O=C(Nc1ccccn1)c1cc2cc([N+](=O)[O-])ccc2s1 | 0.0% | x | 40.5* | 8.1% | 79.4*
CCCc1ccc2oc(C(=O)N(C)CCn3ccnc3C)c(C)c2c1 | -5.2% | 24.3% | 13.5* | -11.0% | 19.7*
COc1ccc(Cl)cc1NC(=O)Nc1ccccc1C(N)=O | -4.1% | x | 7.6 | 7.8% | -8.6
COc1ccccc1CN1CC(C(=O)NCc2ccc(SC)cc2)CCC1=O (stereo unspecified) | 8.1% | -2.9% | 9.0 | -0.7% | -3.6
COc1ccccc1OCCC(=O)N1CCN(c2ccccc2OC)CC1 | -0.8% | -3.5% | 0.5 | -6.6% | -7.6
COC(=O)[C@@]1(Cc2ccccc2)[C@H]2c3cc(C(=O)N4CCCC4)n(Cc4ccc(S(C)(=O)=O)cc4)c3C[C@H]2CN1C(=O)c1ccccc1 | -7.0% | x | x | x | x
COc1ccc(COc2ccc3ccc(=O)oc3c2)cc1 | -5.0% | -3.5% | 69.0* | 1.6% | 70.2*
Cc1nc2ccccn2c1C(=O)NC1CCCc2ccccc21 (stereo unspecified) | 4.1% | -5.1% | -1.5 | -3.5% | 2.5
COc1ccc(C(=O)c2ccc(N3CCOCC3)cc2)c(OC)c1 | 0.5% | 12.9% | 14.1* | 4.4% | 13.5

Assay outcomes (PubChem)
